The text below walks through data of PubChem BioAssay AID588590 (National Center for Advancing Translational Sciences (NCATS), 2011).

The structures appear in SMILES notation. The campaign covered roughly 390,000 compounds. About 4,000 (1%) were called active. Not shown: some 7% with an inconclusive outcome. This excerpt belongs to a sample that is enriched for actives. A number with no mark means an inactive call. Calls come from the whole dose curve; as a rule, active = well fitted inhibition curve with a large enough effect; inconclusive = small, poorly fitted or top-dose-only effect, or another doubt; inactive = no such curve, though single readings can be large or run the other way.
Potency is the fitted concentration of half-maximal effect.

Chain of DNA polymerase iota (Homo sapiens) (Q9UNA4 whole entry, looked up): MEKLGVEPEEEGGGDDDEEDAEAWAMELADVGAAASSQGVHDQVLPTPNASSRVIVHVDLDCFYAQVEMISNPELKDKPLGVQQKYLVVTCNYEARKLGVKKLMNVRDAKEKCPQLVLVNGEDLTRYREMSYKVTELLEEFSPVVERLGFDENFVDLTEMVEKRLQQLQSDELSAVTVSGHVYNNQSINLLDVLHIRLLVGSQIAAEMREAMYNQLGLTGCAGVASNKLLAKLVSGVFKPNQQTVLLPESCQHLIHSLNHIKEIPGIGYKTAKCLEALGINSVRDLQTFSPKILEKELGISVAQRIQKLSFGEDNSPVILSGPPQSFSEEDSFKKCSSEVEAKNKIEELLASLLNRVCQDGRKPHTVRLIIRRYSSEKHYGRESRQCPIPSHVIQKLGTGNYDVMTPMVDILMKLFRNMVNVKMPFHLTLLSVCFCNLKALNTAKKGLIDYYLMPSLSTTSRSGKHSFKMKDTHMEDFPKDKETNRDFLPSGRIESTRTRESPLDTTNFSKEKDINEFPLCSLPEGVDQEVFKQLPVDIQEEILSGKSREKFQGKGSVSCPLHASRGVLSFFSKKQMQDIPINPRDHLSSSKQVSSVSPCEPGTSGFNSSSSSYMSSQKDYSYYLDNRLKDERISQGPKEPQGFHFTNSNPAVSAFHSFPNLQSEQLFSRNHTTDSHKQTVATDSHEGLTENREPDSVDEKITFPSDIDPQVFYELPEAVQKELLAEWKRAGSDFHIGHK

For this experiment, the target named is DNA polymerase iota (Homo sapiens) (UniProt Q9UNA4). Kind of experiment: qHTS for Inhibitors of Polymerase Iota. To be noted: Pol iota fluorescent replication assay, 10 min; series mostly up to 115 µM; activity, negative = inhibition: at the top concentration. Put shortly:
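Pol iota at 10 nM preincubated 15 min with compounds at room temperature; reaction started with fluorescent substrate, 50 nM final. Fluorescence read kinetically at 0 and 10 min; buffer-only wells as negative control.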
(In qHTS, concentration-response curves come from the screen itself.)
For the compound `CON(C)S(=O)(=O)c1ccc2c(c1)NC(=O)C1CCCN21` (centres undefined), the Potency is 22.4 µM (active).
With `C/C=C(\C)C(=O)N1CC2(CC(c3cccc(NC(=O)CCCCC)c3)=NO2)C[C@@H]1C(N)=O` (some centres undefined), the “activity, negative = inhibition” value is -29.5%.
Same read-out and setting: then `Cc1cccc(-n2ncc(C(=O)N3CCN(c4ccc(Cl)cc4)CC3)c2C2CCN(C(=O)OC(C)(C)C)CC2)c1`, with 16.7%; and `C=CCOc1c(Br)cc(/C=N\n2nnnc2N)cc1OC`, with 8.73%.
On to `CCc1nnc(NC(=O)CCC(=O)NCc2ccccc2OC)s1`, for which the “activity, negative = inhibition” value was 14.9%.
Same read-out and setting: under `Cc1ccc(Nc2nnc(-c3ccc(C)c(S(=O)(=O)N4CCCCC4)c3)c3ccccc23)cc1` stands 17.1%.
For the compound `O=C(NC(=S)Nc1cc(C(F)(F)F)ccc1N1CCOCC1)c1ccc(-c2cccc(Cl)c2)o1`, the “activity, negative = inhibition” value was -8.99%.
On the same count and under the same terms, then `CCc1ccc(N2CC(C(=O)N3CCCCCC3)CC2=O)cc1` (centres undefined), with -6.39%; and `CN(Cc1ccccc1)c1ccc(-c2nc(-c3ccccc3)no2)cc1[N+](=O)[O-]`, with 51.2%; and `CCc1ccc(OCCCn2c(CCCNC(=O)C3CCCCC3)nc3ccccc32)cc1`, with 22.4%.
As to `O=c1[nH]n(-c2ccc([N+](=O)[O-])cc2)c(=O)c2ccccc12`, the Potency was 10 µM (active).
Consider `CCNC(=O)CC1C(=O)N(c2ccc(F)cc2)C(=O)N1Cc1ccc(C)cc1` (centres undefined), for which the “activity, negative = inhibition” value was 23.2%.
On the same count and under the same terms, under `CN(CCC#N)c1ccc(C=O)cc1` stands 1.08%; under `COc1cc(CCC(=O)OCC(=O)Nc2cccc(S(N)(=O)=O)c2)cc(OC)c1OC`, 13.9%.
On the same count and under the same terms, then `O=C(CN1C(=O)c2cccc3cccc1c23)Nc1ccccc1`, with 120%; and `Cc1ccc(CN(C(=O)c2ccccc2[N+](=O)[O-])c2ccccn2)cc1`, with 8.51%.
As for `CCOc1ccc(NC(=O)CCNC(=O)c2ccc(Br)cc2)cc1`, the “activity, negative = inhibition” value is 16.3%.
Turning to `O=C(COc1ccc(-n2cnnn2)cc1)Nc1ccccc1Cl`, the Potency is 79.4 µM (active).
Regarding `CCC(C)Cn1c(O)cc2nn(-c3nc4ccccc4s3)c(=O)c-2c1C` (centres undefined), the Potency was 12.6 µM (active).
On to `CCN(CC(=O)Nc1ccc(C)c(S(=O)(=O)N(C)C)c1)Cc1ccccc1`, for which the “activity, negative = inhibition” value was 41.7%.
Take `COc1ccc(NC(=O)CSc2nc(NS(=O)(=O)c3ccc(C)cc3)cc(=O)[nH]2)cc1`: the “activity, negative = inhibition” value is 8.29%.
Same read-out and setting: under `CCN(CC)C(=O)CSc1nc2ccsc2c(=O)n1Cc1ccccc1Cl` stands -9.3%; under `COc1cccc(NC(=O)N2CCN(C(=O)c3nsc4ccccc34)CC2)c1`, 36.9%; under `CC(=O)Nc1ccc(NC(=O)C2CCCN2S(=O)(=O)c2cccc(C(F)(F)F)c2)cc1` (centres undefined), 22.6%.
Same read-out and setting: then `CC(C)(C)n1ncc2c(=O)n(Cc3ccc(C(=O)c4ccccc4)cc3)cnc21`, with 24.5%.
Consider `COc1cc2nc(SCC(=O)Nc3ccccc3F)n3nc(-c4ccccc4)nc3c2cc1OC`, for which the “activity, negative = inhibition” value is -24.9%.
Turning to `COc1cc(N/C=C2\CC(=O)NC(C)=C2C#N)cc(OC)c1OC`, the Potency was 10 µM (active).
On to `O=C1O/C(=C\c2ccc(O)cc2)C(O)=C1c1ccc(O)cc1`, for which the “activity, negative = inhibition” value is -25.4%.
Consider `CS(=O)(=O)c1ccc(C(=O)OCC(=O)NNC(=O)COc2ccc(Cl)cc2)cc1`, for which the Potency was 79.4 µM (active).
Regarding `COc1ccc(CNC(=O)COC(=O)c2ccc(C)c(S(=O)(=O)N3CCOCC3)c2)cc1OC`, the “activity, negative = inhibition” value is 33.4%.
Still for that read-out and setting: under `COc1cc(OC)c(OC)cc1/C=C1\C=Cc2ccccc21` stands 5.35%; under `Cc1ccc(C(=O)N2CCc3cc(CNC(=O)c4ccc(Br)cc4)ccc32)cc1`, 14%; under `O=C(Nc1cccc(-c2nc3ccccc3o2)c1)c1cccc(Br)c1`, 7.05%.
The same measure, in the same setting: under `CCOc1ccc(OCC)c(NC(=O)CN(c2ccc(C)cc2)S(=O)(=O)c2c(C)n[nH]c2C)c1` stands 9.87%; under `Cc1ccsc1C(=O)OCC(=O)NCCc1ccccc1`, 31.7%.
For the compound `CCCC(=O)n1nc(-c2ccccc2)nc1N`, the Potency is 79.4 µM (active).
For the compound `NNc1cccc(C=Cc2ccccc2)cc1=O`, the Potency is 25.1 µM (active).
The same measure, in the same setting: then `C=CCNC(=O)CSc1nc2scc(-c3ccco3)c2c(=O)n1CC=C`, with 44.7 µM (active).
`CCN(CC)c1nc(C#N)nc(OC)n1`: the “activity, negative = inhibition” value was -19.6%.
On the same count and under the same terms, then `Cc1nn(-c2nc(-c3ccccc3)cc(C(F)(F)F)n2)c(C)c1Cl`, with 3.75%; and `O=C(O)c1ccc(Cn2c(SCc3ccc(F)cc3)nc3ccncc32)cc1`, with -4.26%.
In the case of `CN(C)c1ccc(/C=C/c2sc3ccccc3[n+]2C)cc1`, the Potency was 79.4 µM (active).
Turning to `COc1ccccc1CNc1nccn(-c2ccc(F)cc2)c1=O`, the “activity, negative = inhibition” value was 23%.
For the compound `CN1CCN(/N=C2/C(=O)Nc3ccc([N+](=O)[O-])cc32)CC1`, the “activity, negative = inhibition” value was -5.18%.
As for `CS(=O)(=O)c1ccc(Cl)c(NC(=O)COC(=O)c2ncc(Cl)c(Cl)c2Cl)c1`, the “activity, negative = inhibition” value is 27.4%.
As to `CCOc1ccccc1NC(=O)CCn1cnnn1`, the “activity, negative = inhibition” value was 12.4%.
Still for that read-out and setting: under `CCC(=O)N1CCc2cc(Br)cc(S(=O)(=O)CCC(=O)NCc3ccccc3OC)c21` stands -18%.
The same measure, in the same setting: then `O=C1C2C3C=CC(C4CC34)C2C(=O)N1/N=C/c1ccc(-c2ccccc2[N+](=O)[O-])o1` (centres undefined), with -5.9%.
As to `COc1cc2[nH]c(C)c(CCN3CCN(c4ccccc4)CC3)c2cc1OC`, the “activity, negative = inhibition” value is 14.1%.
